According to the supplement of paper PMC10849652:
About 8,800 targets were measured; listed, in parts, are those with a hit and a random draw of the rest. About 0.5% of all pairs of compound and target were hits. Unmarked numbers belong to inactive results.

Key:
Experiment in all cases: log2 fold change, soluble protein after heating vs DMSO (PISA); higher = thermal stabilisation; K562 lysate, 10 uM; active = over 0.2 and 3.5 SD of the protein, either way, in both replicates (recomputed)
erlotinib = compound: C#Cc1cccc(Nc2ncnc3cc(OCCOC)c(OCCOC)cc23)c1 [erlotinib]
Outline: (§1)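 K562 pellets were dounce-homogenised in PBS pH 7.4 containing 1 mM MgCl2, and the crude extract, at 1 mg/mL protein, was exposed to 10 μM compound for 30 min. Aliquots were heated for 3 min across 48°C-58°C, pooled, brought to 0.5% NP-40 at 4°C and spun at 21,000xg for 90 min, with the supernatant taken as soluble protein. TMTpro 16plex LC-MS/MS with equalised channel sums quantified that protein. Values are log-two fold changes in thermal stability relative to solvent controls, taken from duplicates.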

[1] = compound: C/C(=N\NC(=O)C1=CC(=CC=C1)S(=O)(=O)N2CCOCC2)/C3=C(C=CC(=C3)Cl)O
Outline: as §1

[2] = compound: C1=CC(=CC=C1C2=NC3=C(N2)C=C(C=C3)C(=O)N)OC4=CC=C(C=C4)Cl
Outline: as §1

[3] = compound: C1=CC2=C(C=CC(=C2)/C=C\3/C(=O)NC(=NCC4=CC=CS4)S3)N=C1
Outline: as §1

[4] = compound: C1=CC2=NC=CN=C2C=C1/C=C/3\C(=O)NC(=O)S3
Outline: as §1

[5] = compound: C1=CC=C(C=C1)C2=NC(=C(N2)C3=CC=NC=C3)C4=CC(=C(C=C4)Cl)O
Outline: as §1

[6] = compound: C1=CC=C2C(=C1)C3=NNC4=CC=CC(=C43)C2=O
Outline: as §1

[7] = compound: C1CCN(C1)C(=O)NC2=CC=CC(=C2)NC3=NC=C(C(=N3)NCCC4=CN=CN4)Br
Outline: as §1

[8] = compound: C1CN(CCC1(CC2=CC=C(C=C2)Cl)N)C3=NC=NC4=C3C=CN4
Outline: as §1

IRAK-1-4 Inhibitor I = compound: C1COCCN1CCN2C3=CC=CC=C3N=C2NC(=O)C4=CC(=CC=C4)[N+](=O)[O-] [IRAK-1-4 Inhibitor I]
Outline: as §1

ibrutinib = compound: C=CC(=O)N1CCC[C@@H](n2nc(-c3ccc(Oc4ccccc4)cc3)c3c(N)ncnc32)C1 [ibrutinib]
Outline: as §1

[9] = compound: CC(=O)c1cnc2ccc(-c3cc(Cl)c(O)c(Cl)c3)nc2c1N[C@H]1CC[C@H](CN(C)C)CC1
Outline: as §1

ralimetinib = compound: CC(C)(C)Cn1c(N)nc2ccc(-c3[nH]c(C(C)(C)C)nc3-c3ccc(F)cc3)nc21 [ralimetinib]
Outline: as §1

[10] = compound: CC(C)(O)CC(=O)NCCn1ccc2ncnc(Nc3ccc(Oc4cccc(C(F)(F)F)c4)c(Cl)c3)c21
Outline: as §1

[11] = compound: CC(C)C1=C2N=C(C=C(N2N=C1)NCC3=CC=CC=C3)NCCCCCCN
Outline: as §1

[12] = compound: CC1=C(C(CC(=O)N1)C2=CC=C(C=C2)C(F)(F)F)C(=O)NC3=C(C=C4C(=C3)C=NN4)F
Outline: as §1

[13] = compound: CC1=C(C2=C(C=C1)C(=O)C3=CC=CC=C3N2CCCN)C
Outline: as §1

[14] = compound: CC1=C(C=C(C=C1)NC(=O)C2=CC(=CC=C2)C(C)(C)C#N)NC3=CC4=C(C=C3)N=CN(C4=O)C
Outline: as §1

[15] = compound: CC1=C(C=C(C=C1)NC(=O)C2=CC(=CC=C2)N(C)C)NC(=O)C3=CC=C(C=C3)O
Outline: as §1

[16] = compound: CC1=CC=C(C=C1)SC2=C3C=C(SC3=CN=C2)C(=O)N
Outline: as §1

Chain of UniProt Q9UBG0 (Q9UBG0 whole entry, looked up): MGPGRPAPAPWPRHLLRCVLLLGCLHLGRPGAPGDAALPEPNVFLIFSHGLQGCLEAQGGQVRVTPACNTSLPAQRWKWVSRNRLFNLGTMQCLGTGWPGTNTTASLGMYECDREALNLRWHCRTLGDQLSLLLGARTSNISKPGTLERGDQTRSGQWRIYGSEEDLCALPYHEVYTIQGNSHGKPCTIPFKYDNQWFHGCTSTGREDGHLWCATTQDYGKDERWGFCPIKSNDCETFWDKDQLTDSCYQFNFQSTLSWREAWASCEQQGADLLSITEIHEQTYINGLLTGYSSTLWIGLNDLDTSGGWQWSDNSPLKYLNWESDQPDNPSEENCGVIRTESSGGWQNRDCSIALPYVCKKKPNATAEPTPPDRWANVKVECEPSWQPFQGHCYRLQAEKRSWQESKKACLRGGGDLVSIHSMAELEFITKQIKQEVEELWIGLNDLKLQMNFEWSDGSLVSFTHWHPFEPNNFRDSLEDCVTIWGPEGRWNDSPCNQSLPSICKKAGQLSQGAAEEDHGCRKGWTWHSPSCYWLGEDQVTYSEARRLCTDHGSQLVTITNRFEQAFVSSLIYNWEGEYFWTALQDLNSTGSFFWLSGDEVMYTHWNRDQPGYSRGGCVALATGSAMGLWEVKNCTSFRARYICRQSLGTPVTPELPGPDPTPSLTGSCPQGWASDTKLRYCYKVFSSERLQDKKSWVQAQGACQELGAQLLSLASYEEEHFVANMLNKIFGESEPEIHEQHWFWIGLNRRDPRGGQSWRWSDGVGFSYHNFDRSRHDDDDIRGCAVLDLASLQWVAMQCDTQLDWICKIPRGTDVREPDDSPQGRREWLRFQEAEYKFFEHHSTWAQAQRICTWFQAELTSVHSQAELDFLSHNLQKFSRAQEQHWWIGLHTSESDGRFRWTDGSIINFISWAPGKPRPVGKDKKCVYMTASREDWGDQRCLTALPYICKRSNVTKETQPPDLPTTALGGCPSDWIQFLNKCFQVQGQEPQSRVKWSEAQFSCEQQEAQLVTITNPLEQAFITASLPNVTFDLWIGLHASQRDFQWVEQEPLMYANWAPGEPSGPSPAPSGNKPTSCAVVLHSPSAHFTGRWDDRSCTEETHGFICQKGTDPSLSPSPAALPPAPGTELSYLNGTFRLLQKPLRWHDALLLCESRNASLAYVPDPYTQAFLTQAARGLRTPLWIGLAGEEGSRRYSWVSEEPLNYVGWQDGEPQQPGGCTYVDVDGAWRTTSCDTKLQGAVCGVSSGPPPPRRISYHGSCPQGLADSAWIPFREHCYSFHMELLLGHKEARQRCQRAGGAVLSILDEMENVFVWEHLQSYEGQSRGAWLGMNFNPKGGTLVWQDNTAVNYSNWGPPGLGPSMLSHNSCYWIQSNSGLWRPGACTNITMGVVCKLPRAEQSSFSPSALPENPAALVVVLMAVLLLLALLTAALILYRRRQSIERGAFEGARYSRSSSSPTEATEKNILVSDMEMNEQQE
Chain of UniProt Q5T3J3 (Q5T3J3 whole entry, looked up): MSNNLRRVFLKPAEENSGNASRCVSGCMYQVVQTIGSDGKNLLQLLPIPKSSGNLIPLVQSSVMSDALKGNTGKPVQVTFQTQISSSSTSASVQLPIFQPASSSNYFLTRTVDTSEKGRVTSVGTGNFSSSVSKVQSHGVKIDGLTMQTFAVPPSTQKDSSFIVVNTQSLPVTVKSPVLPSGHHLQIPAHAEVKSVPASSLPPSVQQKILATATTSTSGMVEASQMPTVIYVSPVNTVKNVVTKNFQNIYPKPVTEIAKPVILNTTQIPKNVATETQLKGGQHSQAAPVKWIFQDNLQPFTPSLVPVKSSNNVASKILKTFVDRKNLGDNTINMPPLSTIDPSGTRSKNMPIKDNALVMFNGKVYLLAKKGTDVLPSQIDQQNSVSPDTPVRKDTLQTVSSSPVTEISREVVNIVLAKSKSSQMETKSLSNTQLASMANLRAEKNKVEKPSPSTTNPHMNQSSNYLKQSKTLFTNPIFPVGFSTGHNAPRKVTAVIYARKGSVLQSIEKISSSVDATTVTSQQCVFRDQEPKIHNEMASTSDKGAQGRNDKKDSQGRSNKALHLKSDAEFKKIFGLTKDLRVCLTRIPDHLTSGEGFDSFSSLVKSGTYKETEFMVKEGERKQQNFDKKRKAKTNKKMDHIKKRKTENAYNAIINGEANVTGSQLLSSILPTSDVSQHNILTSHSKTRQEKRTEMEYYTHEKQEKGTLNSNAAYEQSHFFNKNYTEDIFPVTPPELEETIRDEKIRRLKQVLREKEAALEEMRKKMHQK
Chain of UniProt Q8IW41 (Q8IW41 whole entry, looked up): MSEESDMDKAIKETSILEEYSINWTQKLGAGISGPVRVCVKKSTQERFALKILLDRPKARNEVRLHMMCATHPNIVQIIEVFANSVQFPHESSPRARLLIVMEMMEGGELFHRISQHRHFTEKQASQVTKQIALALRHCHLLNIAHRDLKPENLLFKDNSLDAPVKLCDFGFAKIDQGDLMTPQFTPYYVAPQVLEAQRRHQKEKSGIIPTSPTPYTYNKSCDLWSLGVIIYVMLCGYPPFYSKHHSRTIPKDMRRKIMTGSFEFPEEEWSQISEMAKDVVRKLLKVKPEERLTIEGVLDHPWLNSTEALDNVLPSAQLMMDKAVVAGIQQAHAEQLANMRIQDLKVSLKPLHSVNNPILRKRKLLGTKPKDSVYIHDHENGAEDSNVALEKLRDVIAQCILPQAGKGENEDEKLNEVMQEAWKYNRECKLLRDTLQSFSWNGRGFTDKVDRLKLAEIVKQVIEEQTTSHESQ
Chain of UniProt Q8WXB1 (Q8WXB1 whole entry, looked up): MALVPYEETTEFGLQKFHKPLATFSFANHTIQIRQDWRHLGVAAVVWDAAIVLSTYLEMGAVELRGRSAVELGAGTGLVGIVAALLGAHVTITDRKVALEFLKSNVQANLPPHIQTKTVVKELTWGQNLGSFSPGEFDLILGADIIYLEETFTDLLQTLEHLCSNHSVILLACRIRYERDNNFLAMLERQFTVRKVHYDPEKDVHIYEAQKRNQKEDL
Chain of UniProt P01116 (P01116 whole entry, looked up): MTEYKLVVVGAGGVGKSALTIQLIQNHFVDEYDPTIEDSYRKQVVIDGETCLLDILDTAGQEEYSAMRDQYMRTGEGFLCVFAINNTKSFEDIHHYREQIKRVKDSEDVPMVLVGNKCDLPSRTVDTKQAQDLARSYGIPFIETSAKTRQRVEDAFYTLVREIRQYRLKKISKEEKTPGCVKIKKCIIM
Chain of UniProt Q8TC05 (Q8TC05 whole entry, looked up): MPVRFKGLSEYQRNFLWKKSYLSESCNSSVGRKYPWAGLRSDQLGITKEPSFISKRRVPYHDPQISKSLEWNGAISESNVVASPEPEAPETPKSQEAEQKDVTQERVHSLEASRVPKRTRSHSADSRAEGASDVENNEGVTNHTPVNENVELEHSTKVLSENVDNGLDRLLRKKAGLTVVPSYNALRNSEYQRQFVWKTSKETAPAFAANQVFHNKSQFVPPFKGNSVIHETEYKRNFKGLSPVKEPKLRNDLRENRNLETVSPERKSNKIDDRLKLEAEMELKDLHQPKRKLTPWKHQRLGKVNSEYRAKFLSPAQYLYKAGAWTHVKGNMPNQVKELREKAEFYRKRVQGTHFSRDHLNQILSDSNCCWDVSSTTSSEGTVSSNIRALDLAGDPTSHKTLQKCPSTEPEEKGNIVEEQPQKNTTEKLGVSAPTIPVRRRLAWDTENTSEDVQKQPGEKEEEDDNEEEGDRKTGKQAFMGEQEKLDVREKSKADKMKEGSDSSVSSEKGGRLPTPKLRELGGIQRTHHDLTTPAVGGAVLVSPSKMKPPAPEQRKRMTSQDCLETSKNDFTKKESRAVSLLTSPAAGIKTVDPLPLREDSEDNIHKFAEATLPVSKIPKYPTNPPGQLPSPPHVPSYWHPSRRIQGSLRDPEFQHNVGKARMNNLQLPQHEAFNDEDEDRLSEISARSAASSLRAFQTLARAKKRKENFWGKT
Chain of UniProt P83369 (P83369 whole entry, looked up): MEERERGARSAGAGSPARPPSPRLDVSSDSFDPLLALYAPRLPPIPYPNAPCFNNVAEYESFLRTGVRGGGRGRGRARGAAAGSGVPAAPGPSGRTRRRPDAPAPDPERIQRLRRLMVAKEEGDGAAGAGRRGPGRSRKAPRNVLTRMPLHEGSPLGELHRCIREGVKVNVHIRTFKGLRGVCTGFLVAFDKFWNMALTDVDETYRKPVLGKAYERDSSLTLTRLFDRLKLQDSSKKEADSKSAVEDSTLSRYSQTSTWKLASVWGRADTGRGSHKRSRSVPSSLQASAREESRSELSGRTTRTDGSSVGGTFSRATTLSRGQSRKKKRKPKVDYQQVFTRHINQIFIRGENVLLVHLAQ
Chain of UniProt Q9H204 (Q9H204 whole entry, looked up): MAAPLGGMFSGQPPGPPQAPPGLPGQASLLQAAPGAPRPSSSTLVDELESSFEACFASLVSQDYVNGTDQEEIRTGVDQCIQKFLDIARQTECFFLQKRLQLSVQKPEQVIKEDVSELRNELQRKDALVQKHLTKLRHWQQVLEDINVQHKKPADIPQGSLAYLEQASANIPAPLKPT
Chain of UniProt Q9NWR8 (Q9NWR8 whole entry, looked up): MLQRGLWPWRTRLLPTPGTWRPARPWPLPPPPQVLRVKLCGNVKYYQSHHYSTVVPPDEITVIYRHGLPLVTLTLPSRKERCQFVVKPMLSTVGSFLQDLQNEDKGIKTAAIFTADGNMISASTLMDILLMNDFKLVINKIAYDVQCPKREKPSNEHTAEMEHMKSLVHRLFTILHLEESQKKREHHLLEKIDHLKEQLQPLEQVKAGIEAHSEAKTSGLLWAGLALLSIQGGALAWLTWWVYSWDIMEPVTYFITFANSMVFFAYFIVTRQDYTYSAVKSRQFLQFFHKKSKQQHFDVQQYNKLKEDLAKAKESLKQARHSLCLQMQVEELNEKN

Target	log2 fold change (erlotinib)	log2 fold change [1]	log2 fold change [2]	log2 fold change [3]	log2 fold change [4]	log2 fold change [5]	log2 fold change [6]	log2 fold change [7]	log2 fold change [8]	log2 fold change (IRAK-1-4 Inhibitor I)	log2 fold change (ibrutinib)	log2 fold change [9]	log2 fold change (ralimetinib)	log2 fold change [10]	log2 fold change [11]	log2 fold change [12]	log2 fold change [13]	log2 fold change [14]	log2 fold change [15]	log2 fold change [16]
LETM1 (UniProt O95202)	-0.012	0.061	-0.157	0.012	0.014	0.01	0.044	-0.006	0.02	-0.013	-0.006	-0.001	0.007	0.002	0.045	-0.026	0.026	0.036	0	0.037
MAPKAPK5 (UniProt Q8IW41)	-0.058	-0.045	0.016	0.12	0.007	-0.024	0.276 (active)	0.035	0.031	-0.049	-0.001	-0.008	-0.024	-0.012	0	-0.057	-0.01	0.034	0.048	-0.066
KRAS isoform 2 (UniProt P01116)	-0.038	–	0.087	–	–	-0.071	–	-0.044	0.015	0.033	–	0.05	0.071	-0.078	-0.05	–	-0.011	-0.025	0.004	0.059
MRPL22 (UniProt Q9NWU5)	-0.424 (active)	–	-0.074	–	–	0.006	–	–	–	-0.01	–	0.001	0.018	-0.033	0.058	0.001	–	-0.017	0.051	0.069
LRIF1 (UniProt Q5T3J3)	-0.015	0.11	0.046	-0.301 (active)	–	0	0.1	-0.031	-0.009	-0.02	–	-0.088	-0.09	-0.055	0.089	-0.143	-0.044	-0.031	0.046	-0.197
MAP4K4 isoform 6 (UniProt O95819)	0.006	–	0.156	–	0.094	-0.061	–	0.003	-0.078	-0.049	0.056	0.001	-0.19	0.027	-0.021	–	-0.127	–	0.002	0.037
METTL21A (UniProt Q8WXB1)	-0.074	–	-0.011	–	0.019	-0.027	–	–	–	-0.04	0.006	-0.106	0.021	-0.032	0	-0.019	-0.138	0	0.009	-0.032
MDM1 (UniProt Q8TC05)	-0.018	-0.105	-0.036	-0.066	–	-0.054	-0.041	-0.05	-0.075	-0.043	–	-0.006	0.037	-0.054	-0.029	-0.027	0.022	–	-0.019	-0.079
MAPK3 (UniProt H0YEX6)	–	–	–	–	–	–	–	–	–	–	–	–	–	–	–	0.029	–	–	–	–
MRC2 (UniProt Q9UBG0)	-0.225	–	0.031	–	–	–	–	0.011	0.061	–	–	–	–	–	-0.015	0.002	0.03	0.133	–	–
MPDZ (UniProt O75970)	-0.017	-0.061	-0.095	-0.273	–	-0.091	0.004	-0.099	0.108	0.149	–	0.264	0.024	-0.157	-0.015	-0.173	0.062	0.057	0.076	-0.029
MAP3K6 (UniProt O95382)	–	0.05	–	0.183	–	–	0.487	0.033	-0.008	–	–	–	–	–	–	-0.12	–	–	–	–
LRRIQ1 (UniProt Q96JM4)	–	0.038	–	-0.003	–	0.041	-0.003	–	–	-0.083	–	-0.036	-0.041	0.019	–	–	–	0.671 (active)	0.047	-0.069
MCUB (UniProt Q9NWR8)	0.048	–	-0.069	–	0.209	0.048	–	–	–	-0.12	0.127	0.013	0.054	0.045	-0.063	0.039	-0.219	0.443 (active)	0.04	0.204
MRPL30 isoform 2 (UniProt Q8TCC3)	-0.004	–	-0.01	–	-0.037	-0.03	–	0.067	0.015	0.015	0.01	0.043	0.04	-0.084	0	0	-0.037	0.02	-0.006	0.087
MED28 (UniProt Q9H204)	0.057	–	0.039	–	–	0.045	–	–	–	-0.012	–	-0.067	-0.032	-0.025	-0.002	-0.088	-0.039	0.11	0.021	0.009
MAN2B2 (UniProt Q9Y2E5)	0.006	–	-0.019	–	-0.003	-0.035	–	-0.01	0.045	0.009	-0.019	-0.026	0.008	0.083	-0.051	0.056	-0.013	-0.013	-0.024	0.012
MME (UniProt P08473)	0	–	0.052	–	-0.067	0.011	–	–	–	0.095	0.286	-0.093	-0.117	-0.156	-0.012	-0.024	-0.23	0.007	-0.025	-0.043
LSM11 (UniProt P83369)	0.104	0.262	0.065	-0.056	–	–	-0.044	-0.029	-0.055	–	–	–	–	–	0.004	–	-0.198	-0.161	–	–
